Molecules are shown by their SMILES. Values joined by “and” are separate entries in the source; they are usually repeats but may differ in a detail not shown here. Equal entries are not always repeated. Records with an inconclusive call do not appear. Some compounds were tested as several samples or in several runs, with calls that do not always agree. Active and inactive are the calls of the source. The call rests on the fitted dose curve; in most records, active means well fitted inhibition curve with a large enough effect in the repeat runs; inconclusive means weak or mixed curves, or effect the other way; inactive means no such curve, though single readings can be large or run the other way.
On the % scale 0 is the no-effect control and ±100 the full control effect; potency means the concentration at half of the fitted maximal effect.

The test deals with Nuclear receptor ROR-gamma (Homo sapiens) (UniProt P51449). The experiment in a line: qHTS assay to identify small molecule antagonists of the retinoid-related orphan receptor gamma (ROR-gamma) signaling pathway (AID 1159521; further: nearly all actives have a fitted effect of over 50% in size; on activity change, negative = inhibition: top concentration of the series differs between compounds). Conditions: Tet-on RORgamma CHO cells, RORE-luciferase, 16 h; series mostly up to 92.4 µM; activity change, negative = inhibition: at the top concentration. From the text: U.S. Tox21 Program National Center for Advancing Translational Sciences [NCATS] NIH Chemical Genomics Center [NCGC] U.S. Environmental Protection Agency [EPA] National Institutes of Environmental Health Sciences [NIEHS] National Toxicology Program [NTP] U.S. Food and Drug Administration [FDA] Tox21 Assay Overview: Nuclear steroid hormone receptors are involved in many biological processes including inflammatory responses, cell proliferation, and apoptosis. Environmental factors or compounds disrupting these nuclear receptor pathways and gene expression may promote susceptibility to immunotoxicants and autoimmune diseases. One important group of these expression factors are the retinoid-related orphan receptors. To assess compounds that may interfere with the retinoid-related orphan receptor gamma (ROR-gamma) transcription factor, a cell-based luciferase assay was used. The CHO cell-based assay utilizes a TET-inducible ROR expression factor and ROR response element-LUC reporter gene. Reporter gene activity was induced using Doxycycline Hyclate and measured after 16 hr incubation. Tet-on ROR gamma CHO cells were used to screen against the Tox21 10K compound library for ROR gamma antagonists by quantification of decreased reporter gene activity in terms of decreased luminescence.
Tox21 Assay Protocol Summary: Tet-on ROR gamma CHO cells were dispensed at 1,000 cells in 4 uL of culture medium per well into white wall/solid bottom 1536-well plates using a Multidrop Combi (Thermo Scientific, Waltham, MA) dispenser. Following incubation at 37 C and 5% CO2 for 4 hr, 23 nL of compounds dissolved in DMSO, positive controls or DMSO only were transferred by a Pintool station (Kalypsys, San Diego, CA) and after 2 hr incubation at 37 C, one ul of 1 uM (final concentration) of Doxycycline Hyclate was added to all the wells by using a Flying Reagent Dispenser (FRD) (Aurora Discovery, San Diego, CA). After 16 hr incubation at 37 C and 5% CO2, 5 uL of ONE-Glo reagent (Promega Corporation, Madison, WI) was added to each assay plate using FRD. After 30 min incubation at room temperature, luminescence was quantified on a ViewLux plate reader (Perkin Elmer, Waltham, MA).
A general note: qHTS replaces the single test concentration by a dilution series.
With `CC(C)(C)NCC(O)COc1ccccc1OCC1CCCO1` (stereo not given), the “activity change, negative = inhibition” value was -1.51% [at 42.5 µM] (inactive).

On to `CCC(=O)/C=C/C1C(C)=CCCC1(C)C` (stereo not given), for which the “activity change, negative = inhibition” value is 0.973% (inactive).

`Cc1cccc([N+](=O)[O-])c1C(=O)O`: the “activity change, negative = inhibition” value was 42.7% (inactive). On to `CCOc1ccc2c(c1)C(C)=CC(C)(C)N2`, for which the Potency entry was “inactive”. Still for that read-out and setting: as for `CC(=O)N[C@@H](CS)C(=O)O`, the entry is “inactive”. `Cc1cc(C2(c3cc(C)c(O)cc3C)OS(=O)(=O)c3ccccc32)c(C)cc1O`: the “activity change, negative = inhibition” value is -0.606% (inactive). For the compound `O=C1Nc2ccccc2C1(c1ccc(O)cc1)c1ccc(O)cc1`, the Potency entry is “inactive”. On to `COC(=O)/C=C/c1ccccc1`, for which the Potency result is “inactive”.

For `BrC1CCC(Br)C(Br)CCC(Br)C(Br)CCC1Br` (stereo not given), the Potency was 27.2 µM (active) and 58 µM (active).

With `CO[Si](OC)(OC)c1ccccc1`, the “activity change, negative = inhibition” value was -3.56% (inactive). As for `CC(=O)CC(=O)Nc1ccc2[nH]c(=O)[nH]c2c1`, the “activity change, negative = inhibition” value is -4.65% (inactive). For the compound `CCCCCCCCCCCCCCCCCl`, the activity change, negative = inhibition is 19.2% [at 19 µM] (inactive).

Regarding `CC(=O)OCC1=C(C(=O)O)N2C(=O)[C@@H](NC(=O)Cc3cccs3)[C@H]2SC1`, the “activity change, negative = inhibition” value was 1.39% [at 42.5 µM] (inactive).

On to `NCCCCCC(=O)O`, for which the “activity change, negative = inhibition” value is 12.3% [at 42.5 µM] (inactive).

Turning to `Nc1cc(Cl)c(-c2cc(Cl)c(N)cc2Cl)cc1Cl`, the Potency is 7.69 µM (active) and 7.7 µM (active). For `O=C(O)c1cc(Cl)cc(Cl)c1`, the “activity change, negative = inhibition” value was 0.499% (inactive). On to `O=C1OC2(c3ccc(O)cc3Oc3cc(O)ccc32)c2ccccc21`, for which the Potency entry was “inactive”. For `NC(Cc1ccc(Cl)cc1)C(=O)O` (stereo not given), the activity change, negative = inhibition is 14.9% [at 0.35 µM] (inactive). Regarding `O=C1CC2(CCCC2)CC(=O)N1CCCCN1CCN(c2ncccn2)CC1`, the Potency is 27.3 µM (active) and inactive. Take `NC(N)=NC(=O)Cc1c(Cl)cccc1Cl`: the “activity change, negative = inhibition” value was -7.23% [at 42.5 µM] (inactive). Consider `NC(N)=Nc1nc(CSCC/C(N)=N/S(N)(=O)=O)cs1`, for which the Potency entry is “inactive”. For the compound `CCn1c2ccccc2c2cc(N)ccc21`, the Potency was 19.1 µM (active). For the compound `CC(C)(C)NCC(O)c1cc(O)cc(O)c1` (stereo not given), the “activity change, negative = inhibition” value is 4.31% [at 42.5 µM] (inactive). Consider `Cc1cc(OCCOCC[N+](C)(C)Cc2ccccc2)ccc1C(C)(C)CC(C)(C)C`, for which the Potency was 60.8 µM (active) and 29.8 µM (active). Turning to `CN1C(=O)c2ccc([N+](=O)[O-])cc2C1=O`, the “activity change, negative = inhibition” value is -18.5% (inactive). As for `Nc1ccc2cc3ccccc3cc2c1`, the Potency result is “inactive”.

With `[Cl][In]([Cl])[Cl]`, the “activity change, negative = inhibition” value was -2.24% (inactive). On the same count and under the same terms, as for `O=c1n(CC2CO2)c(=O)n(CC2CO2)c(=O)n1CC1CO1` (stereo not given), the figure is -29.2% (inactive).

With `CC[C@H]1CN2CCc3cc(OC)c(OC)cc3[C@@H]2C[C@@H]1C[C@H]1NCCc2cc(OC)c(OC)cc21`, the Potency was 173 nM (active) and 750 nM (active).

Consider `CNC1(C)C2CCC(C2)C1(C)C` (stereo not given), for which the “activity change, negative = inhibition” value was 22.6% [at 42.5 µM] (inactive). As to `OCCOCCN1CCN(C(c2ccccc2)c2ccc(Cl)cc2)CC1` (stereo not given), the Potency is 47.9 µM (active) and inactive. `c1ccc2cc3c(ccc4ccccc43)cc2c1`: the Potency result is “inactive”.

Turning to `CCn1cc(C(=O)O)c(=O)c2cc(F)c(N3CCNC(C)C3)c(F)c21` (stereo not given), the “activity change, negative = inhibition” value is 12.1% [at 42.5 µM] (inactive). On to `CCCCCC(=O)O[C@]1(C(C)=O)CC[C@H]2[C@@H]3CCC4=CC(=O)CC[C@]4(C)[C@H]3CC[C@@]21C`, for which the Potency was 27.1 µM (active) and 23.7 µM (active). Turning to `NC(=Nc1ccccc1)Nc1ccccc1`, the “activity change, negative = inhibition” value is -10.1% [at 42.5 µM] (inactive). Regarding `CC(COc1ccccc1)N(CCCl)Cc1ccccc1` (stereo not given), the Potency is 49.1 µM (active) and inactive. For the compound `OCC(CO)N[C@H]1C[C@](O)(CO)[C@@H](O)[C@H](O)[C@H]1O`, the “activity change, negative = inhibition” value was 2.75% [at 42.5 µM] (inactive). Turning to `CC1=CC(=O)c2ccccc2C1=O`, the Potency is 12.2 µM (active).

As to `NCCO`, the Potency result is “inactive”.

In the case of `C/C=C/c1ccc(OCC)c(O)c1`, the Potency entry is “inactive”.

Source of the values: PubChem BioAssay (Tox21).
